Many of the other results were omitted from the sample, so hits are more common in it than they were.
BJeLR viability – lowers viability of BJeLR cells. viability loss activity score, % (test concentration not listed). BJeLR fibroblasts viability, CellTiterGlo ATP luminescence, 48 h; HRASV12, hTERT and SV40 LT/ST transformed. AID 2275. 30,000 compounds, 0.64% hits; in the data active = viability loss activity score above about 50%;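 note: higher score means fewer live cells and less ATP luminescence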
MITF inhib – inhibitors of MITF. 37,000 compounds, 0.28% hits. TRPM1 promoter luciferase, luminescence, 24 h. AID 2240. inhibition, % (no concentration beside the values); in the data active = inhibition above about 85%;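 note: human melanocyte line stably carrying TRPM1 promoter luciferase reporter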
Shh pathway inh – blocks Sonic Hedgehog signaling. inhibition, % (no concentration beside the values). Shh-LIGHT2 Gli-luciferase reporter, 30 h. 22,000 compounds, 2.1% hits;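 active = mean inhibition across valid replicates above about 65%, limit read from the data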;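 note: pathway switched on by Shh-conditioned medium diluted 1 in 25 in low serum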
The depositor's hits bear a star; nt = no result given; ! = not confirmed by another sample.

SMILES	BJeLR viability	MITF inhib	Shh pathway inh
N#CC(c1ccccc1)c1ccccc1	-6	nt	nt
CN1CCc2nc(SCc3cccc(Cl)c3)c(C#N)cc2C1	1	nt	nt
O=C(c1ccc2nc(N3CCCCC3)sc2c1)N1CCC2(CC1)OCCO2	6	nt	nt
CC(=O)OC[C@]12CCC(C)=C[C@H]1O[C@@H]1[C@H](O)[C@@H](OC(C)=O)[C@@]2(C)[C@]12CO2	122*	92*	109*
CCn1cnc2c(Nc3cccc(Cl)c3)nc(N[C@@H]3CCCC[C@@H]3N)nc21	57*	51	73*
COc1ccccc1OCCCn1cc(C(=O)c2ccccc2)c2ccccc21	nt	9	nt
C[C@@H]1O[C@@H](O[C@@H]2C=C3CC[C@@H]4C(CC[C@]5(C)[C@@H](c6ccc(=O)oc6)CC[C@]45O)[C@@]3(C)CC2)[C@H](O)[C@H](O)[C@H]1O (stereo not given in full)	99*	20	23
Cc1nc(-c2ccccc2)nc(OC(=O)N(C)C)c1Oc1cccc(C(F)(F)F)c1	3	nt	nt
C=C(CO)C(=O)O[C@H]1CC(=C)[C@@H]2C[C@H](O)C(=C)[C@@H]2[C@H]2OC(=O)C(=C)[C@@H]21	7	-45	90*
Cc1[nH]c2ccccc2c1CCNCC(C)(C)C	-7	nt	nt
C=C1[C@@H](C)[C@H]2[C@H](Cc3ccccc3)NC(=O)[C@]23OC(=O)/C=C\[C@H](O)CCC[C@@H](C)C/C=C/[C@H]3[C@@H]1O	39	21	65*
O=C(Cn1cc(C(=O)c2ccccc2)c2ccccc21)Nc1ccc(F)cc1	nt	38	nt
COc1cc2c(c(OC)c1OC)-c1cc3c(cc1[C@H](OC(C)=O)[C@H]1COC(=O)[C@@H]1C2)OCO3	60*	26	83*
Cc1ccc(NC(=O)c2cccc(OC(=O)N(C)c3ccccc3)c2)cc1C	0	5	76*
C/C1=C/[C@@H](C)C/C=C/[C@H]2[C@@H]3O[C@]3(C)[C@@H](C)[C@H]3[C@H](Cc4c[nH]c5ccccc45)NC(=O)[C@]32C(=O)/C=C\C(=O)[C@@H]1O	nt	nt	102*
CN[C@@H]1C[C@@]2(C)O[C@@H]([C@@H]1OC)n1c3ccccc3c3c4c(c5c6ccccc6n2c5c31)C(=O)NC4	127*	101*	103*
O=C(CC[N+](=O)[O-])OC[C@H]1O[C@@H](O)[C@H](OC(=O)CC[N+](=O)[O-])[C@@H](OC(=O)CC[N+](=O)[O-])[C@@H]1OC(=O)CC[N+](=O)[O-]	2	9	41
O=[P+](c1ccccc1)c1ccccc1	-9	nt	nt
CCC1(CC)OC(c2cccnc2)Nc2ccccc21 (stereo not given)	0	nt	nt
CCCCn1c(=O)c(C(=O)NCc2ccccn2)c(O)c2ccccc21	nt	32	nt
CC1=CC(=O)C2=C(C)C[C@H](O)[C@@H]3[C@H](OC(=O)[C@@H]3C)[C@@H]12	nt	nt	-18
C/C=C\C(=O)O[C@@H]1C[C@H]2O[C@@H]3C=C(C)C(=O)C[C@]3(C)[C@]1(C)[C@]21CO1	101*	92*	65*
C[C@@H]1Cc2c(Cl)cc(C(=O)N[C@@H](Cc3ccccc3)C(=O)O)c(O)c2C(=O)O1	nt	nt	78*
O=C1C=C2C=C[C@@H]3C[C@@]2(O1)[C@H]1CCCCN31	-2	25	72*
COc1cccc(N2CCNCC2)c1	3	nt	nt
SMILES	BJeLR viability	MITF inhib	Shh pathway inh
N#CC1(P(=S)(c2ccccc2)c2ccccc2)CCCC1	-1	nt	nt
COc1cc(C(=O)O[C@H]2[C@@H]3C=CO[C@@H](O[C@@H]4O[C@H](CO)[C@@H](O)[C@H](O)[C@H]4O)[C@@H]3[C@@]3(CO)O[C@@H]23)ccc1O	-2	-17	-26
N#Cc1c(/N=C/c2cc(Br)ccc2O)sc2c1C1CCN2CC1	-2	nt	nt
Cc1ccc(S(=O)(=O)N2CCCCC2)cc1C(=O)Oc1cccc2cccnc12	-4	-28	-14
CCc1ccc(CN2CCN(Cc3ccc(CC)cc3)CC2)cc1	4	nt	nt
CC(=O)OC[C@]12C[C@H](O)C(C)=C[C@H]1O[C@@H]1[C@H](O)[C@@H](OC(C)=O)[C@@]2(C)[C@]12CO2	119*	90*	96*
Cc1ccccc1CN1CCN(C(C)C)CC1	-3	nt	nt
COc1ccc(CC2(CCc3ccncc3)C(=O)NC(=O)N(c3cccc(C)c3)C2=O)c(OC)c1 (stereo not given)	nt	-24	nt
CC1=NCCc2c1[nH]c1cc(O)ccc21	-5	1	80*!
CCN1C[C@]2(C)CC[C@H](OC)[C@@]34C2[C@H](O)C([C@@H]13)[C@@]1(OC)C[C@H](OC)[C@H]2C[C@@H]4[C@@H]1[C@H]2O	3	-13	-12
CC1=CC2OC3[C@H](O)C[C@@](C)([C@]34CO4)[C@@]2(CO)[C@H](O)C1=O (stereo not given in full)	74*	72	40
C=C(CO)C(=O)O[C@H]1C/C(C)=C\CC/C(CO)=C\[C@H]2OC(=O)C(=C)[C@H]12	4	-15	7
C[C@@H]1O[C@@H](O[C@@H]2C=C3CCC4C(CC[C@]5(C)[C@@H](c6ccc(=O)oc6)CC[C@]45O)[C@@]3(C)CC2)[C@H](O)[C@H](O)[C@H]1O (stereo not given in full)	121*	42	-21
O=c1c2ccccc2nc(CSc2ncnc3ccccc23)n1-c1ccccc1F	nt	71	nt
C=CC1C[N+]2([O-])CCC1CC2C(O)c1ccnc2ccccc12 (stereo not given)	nt	nt	-13
C[C@@H]1CC([C@H](O)CC2CC(=O)NC(=O)C2)C(=O)[C@@H](C)C1 (stereo not given in full)	87*	55	68*
Cc1ccc(-c2nc(Cn3cc(C=C4C(=O)N(C)C(=O)N(C)C4=O)c4ccccc43)no2)cc1	-2	nt	nt
CN(C(=O)c1ccc(Cl)cc1)c1ccc(Cl)cc1C(=O)c1ccccc1	2	nt	nt
C/C=C(/C)C(=O)O[C@H]1C(C)=C2[C@H]([C@@H]1OC(=O)CCCCC)[C@@](C)(OC(C)=O)C[C@H](OC(=O)CCC)[C@@]1(O)[C@H]2OC(=O)[C@@]1(C)O	26	69	105*
COc1ccc(OC)c(NC(=S)NCCc2cnc[nH]2)c1	nt	-11	nt
CC(=O)OC1CCC2(C)C(=CCC3C4CCC(=O)C4(C)CCC32)C1 (stereo not given)	-1	-2	-9
COc1ccc(CC2C(=O)OCC2Cc2ccc3c(c2)OCO3)cc1OC (stereo not given)	-4	7	12
CCC(C)N=Cc1c(O)[nH]c(=O)[nH]c1=O (stereo not given)	-2	nt	nt
CCCC12CNCC(C)(CNC1)C2=O	-1	nt	nt
COc1ccc2c3c([nH]c2c1)C(C)=NCC3	-1	12	-16
SMILES	BJeLR viability	MITF inhib	Shh pathway inh
CC(C)Sc1nnc(OC(=O)N(C)C)n1-c1cccc(C(F)(F)F)c1	-6	nt	nt
C[C@@H]1C[C@@H]([C@H](O)CC2CC(=O)NC(=O)C2)C(=O)[C@@H](C)C1	61*	72	50
O=C(c1ccco1)c1cn(CCCOc2ccccc2)c2ccccc12	nt	0	nt
CC(C)N(C(=O)SCC(Cl)=C(Cl)Cl)C(C)C	11	7	-6
O=C(O)c1[nH]c2ccc(Cl)cc2c1CC(=O)N1CCC2(CC1)OCCO2	2	nt	nt
Cc1ccc2[nH]cc(CC(C)N)c2c1 (stereo not given)	5	nt	nt
